Bioassay records deposited in PubChem BioAssay by several laboratories.
FXN GAA850 act: activators of GAA850 frataxin (FXN) promoter; 360,000 tested, 0.56% active; HEK293 lucGAA850 FXN promoter luciferase reporter, 24 h; percent of 10 µM SAHA response; activation, % at 6 µM;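 active means activation above the average of all compounds screened plus 3 SD, cutoff fixed separately per campaign, cut at about 7.5% in these data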;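 further: 0% = DMSO wells and 100% = 10 µM SAHA wells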
esBAF inh: blocks esBAF chromatin remodeling in mouse ES cells. 350,000 tested, 2% active. reporter increase, % at 12.5 µM. Bmi1-luciferase knock-in reporter, 24 h; 100% = twice the neutral-well signal. AID 602393; in the data active means activation above about 40%;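 further: 0% = median of the plate's neutral control wells and 100% = double that signal; a rise in the Bmi1 reporter signal indicates esBAF inhibition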
Wnt act: activates Wnt/beta-catenin signaling in a reporter cell assay | activator, plate reader | activation, % at 9.35 µM | 300,000 tested, 1.2% active | AID 743398; in the data active means activation above about 30%, passing the limit was not always enough;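 further: 0% = neutral control wells and 100% = positive control wells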
MITF TRPM1 HTS: MITF TRPM1 promoter activation in melanoma cells; SK-MEL-5 TRPM1-promoter luciferase, 24 h; % of positive control, neutral wells = 0; activation, % at 12.5 µM; 300,000 tested, 0.75% active;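 active means mean activation of at least 80% with every replicate also reaching 80%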;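 further: 0% = neutral control wells and 100% = parthenolide positive control wells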
GAA30 FXN cntr: GAA30 FXN promoter activation counter-screen | 1,900 tested, 66% active | activation, % at 6 µM | AID 588350 | HEK293 lucGAA30 FXN promoter luciferase, 24 h; DMSO = 0%, 5 µM ipriflavone = 100% | shares compounds with FXN GAA850 act;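 active means mean activation above the mean of solvent-only control wells plus 3 SD, cut at about 22% in these data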;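 further: counterscreen of GAA850 promoter hits where activity marks nonselective or luminescence artifacts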
FXN GAA850 conf: confirmation of GAA850 frataxin (FXN) promoter activators | shares compounds with FXN GAA850 act | HEK293 lucGAA850 FXN promoter luciferase reporter, 24 h; 100% = activation by SAHA | activation, % at 6 µM | 1,900 tested, 86% active | AID 588351;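 active means mean activation above a set limit taken from the primary screen, cut at about 8% in these data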;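 further: 0% = DMSO wells and 100% = 10 µM SAHA wells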
An asterisk follows results filed as active; ? = inconclusive; / = not tested or not shown. Hits are enriched below; roughly 2.8% of the tested compounds scored in any of these assays.

SMILES	FXN GAA850 act	esBAF inh	Wnt act	MITF TRPM1 HTS	GAA30 FXN cntr	FXN GAA850 conf
O=C(Nc1nc2ccccc2[nH]1)C1CCCC1	10*	38	15	58	86*	26*
CCOc1ccc2nc(SCC#N)c(C#N)cc2c1	8.2*	-8	82*	-6	108*	32*
O=C(NCc1ccc2c(c1)OCO2)c1nc(S(=O)(=O)Cc2ccccc2)ncc1Cl	7.9*	-35	-1	-53	38*	70*
CCn1c(C)cc(C(=O)CN2C(=O)c3ccccc3S2(=O)=O)c1C	-11	-77	1	-68	/	/
c1ccc(CNc2nc(NCc3ccccc3)c3sccc3n2)cc1	10*	-5	0	/	46*	17*
Cc1ccc2nc(SCC(=O)NCc3ccco3)c(C#N)cc2c1	8.3*	18	59*	/	80*	27*
CCC(=O)N1CCN(c2ccc(NC(=O)c3ccc([N+](=O)[O-])o3)cc2Cl)CC1	9.3*	/	-8	-87	42*	26*
O=C(NCc1ccco1)c1ccc(C(F)(F)F)cc1	1	/	/	4	/	/
O=C(O)Cn1cc(/C=N/Nc2ccc([N+](=O)[O-])cn2)c2ccccc21	4	5	-2	-22	/	/
O=C(CSC1=NCCN1)Nc1cccc(C(F)(F)F)c1	9.6*	/	7	-6	25*	21*
O=C(NCC[C@H]1CC[C@H](NC(=O)C2CCC2)[C@H](CO)O1)Nc1ccc(Cl)cc1	/	5	/	/	/	/
CC(C)NC(=O)c1ccc(-c2ccc(Cl)c(C(F)(F)F)c2)o1	-1	/	/	0	/	/
CC(C)NC(=O)N(C)C[C@@H]1Oc2c(NC(=O)C3CCCCC3)cccc2C(=O)N([C@@H](C)CO)C[C@H]1C	/	8	/	/	/	/
COc1ccc(-c2cc(C(=O)NCC3CCCO3)c3cc(C)ccc3n2)cc1 (configuration not stated)	7.6*	25	19	38	68*	22*
CCOC(=O)c1cnc2c(ccc3ccccc32)c1NCCN(C)C	8.4*	3	0	/	23*	17*
CC(C)Oc1ccc(C(=O)NC2=NCCS2)cc1	3	/	-1	26	/	/
O=C(c1cc(COc2ccc(F)cc2Cl)on1)N1CCSCC1	10*	78*	20	40	110*	44*
CS(=O)(=O)c1ccc(C(=O)OCc2nnc(-c3ccccc3)o2)cc1[N+](=O)[O-]	8.5*	/	-2	-47	-17	70*
CO[C@H]1CN(C)C(=O)c2cc(NC(=O)C3CCOCC3)ccc2OC[C@H](C)N(C(=O)c2ccccc2)C[C@H]1C	/	0	/	/	/	/
CCC(=O)N1C[C@H](C)[C@@H](OC)CN(C)C(=O)c2cc(NC(=O)COC)ccc2OC[C@@H]1C	/	-1	/	/	/	/
Cc1ccc(-c2nnc3c4ccccc4c(C)nn23)cc1S(=O)(=O)N1CCN(CCO)CC1	7.6*	25	/	/	32*	17*
Cc1cc(-c2nnco2)c(C)n1-c1ccc(F)cc1	7.7*	19	-2	29	53*	22*
COc1ccc(OC)c(NC(=O)C2CCCN(S(=O)(=O)c3c(C)nn(C)c3C)C2)c1 (configuration not stated)	14*	7	-3	4	22	9.3*
COC(=O)[C@@]1(C)[C@H]2C(=O)N(Cc3ccccc3)C(=O)[C@H]2[C@H]2CN=C(SCc3ccccc3)N21	16*	-6	-2	3	33*	16*
CS/C(N)=N/N=C/c1cc(C)ccc1O	8.6*	/	88*	?	122*	38*
SMILES	FXN GAA850 act	esBAF inh	Wnt act	MITF TRPM1 HTS	GAA30 FXN cntr	FXN GAA850 conf
COc1ccc(NC(=O)C2CCCN2S(=O)(=O)c2ccc3c(c2)CCC(=O)N3)cc1 (configuration not stated)	0	1	0	0	/	/
CCC(=O)N1CCN(c2ccc(Cl)cc2NC(=O)c2ccc([N+](=O)[O-])o2)CC1	2	-9	-1	-68	/	/
Nc1c(-c2cccc(Cl)c2)cnn1-c1cccc(C(F)(F)F)c1	1	28	/	/	/	/
CO[C@@H]1CN(C)C(=O)c2cc(NC(=O)Nc3c(C)noc3C)ccc2OC[C@@H](C)N(C)C[C@H]1C	/	-1	/	/	/	/
CCC(=O)Nc1ccc(NC(=O)c2ccccc2Cl)nc1	2	-13	/	18	/	/
CCN(CC)c1nc(C=Cc2ccc(N(C)C)cc2)c2nccnc2n1	2	/	0	/	/	/
CCCSc1nnc(-c2ccccc2N)c(=O)[nH]1	11*	22	/	66	90*	28*
CCn1nnc(NC(=O)C(c2ccccc2)c2ccccc2)n1	4	-8	0	-8	/	/
CCCC(=O)Nc1ccc2c(c1)C(=O)N(C)C[C@H](OC)[C@@H](C)CN(C)[C@H](C)CO2	/	-3	/	/	/	/
CCN(C[C@H]1N[C@@](C)(C(=O)OC)[C@H]2C(=O)N(Cc3ccccc3)C(=O)[C@@H]12)C(=O)Nc1ccc(C)cc1	16*	3	1	20	28*	12*
COc1ccc(NC(=O)N(C)C[C@@H]2Oc3ccc(NS(=O)(=O)c4ccccc4)cc3C(=O)N([C@@H](C)CO)C[C@@H]2C)cc1	/	-3	/	/	/	/
CC[C@@]1(C(=O)OC)N[C@H](CN(C)C(=O)Nc2ccc(Cl)cc2)[C@@H]2C(=O)N(Cc3ccccc3)C(=O)[C@@H]21	17*	2	-2	14	22	11*
CC(C)c1nc2sc3c(NCc4ccco4)ncnc3c2c2c1COC(C)(C)C2	8.1*	-18	-2	1	10	8.0*
CCN1CCCC1CNC(=O)c1ccc2c(c1)NC(=O)/C(=C\c1ccc(OC)c(OC)c1)S2 (configuration not stated)	7.7*	1	-4	-88	16	7
CNC(=O)CN(c1ccc(C23CC4CC(CC(C4)C2)C3)cc1)S(C)(=O)=O	7.6*	/	-2	-8	26*	15*
CC(C)(C)c1ccc(OCc2ccc(C(=O)N3CCOCC3)o2)cc1	8.4*	34	28	55	52*	24*
C=C1CCN([C@H](C(=O)Nc2ccc(OC)cc2)C(C)C)S(=O)(=O)c2ccccc21	9.5*	-1	-3	-7	15	12*
O=[N+]([O-])c1ccc(N/N=C/c2cccc(O)c2O)cc1	15*	25	8	/	77*	40*
